These results are taken from PubChem BioAssay (NCATS).

Inconclusive results are not listed. Calls of active or inactive are those of the source. The call rests on the fitted dose curve; in most records, active means well fitted activation curve with a large enough effect; inconclusive means small, poorly fitted or top-dose-only effect; inactive means no such curve, though single readings can be large or run the other way.
Potency means the concentration at half of the fitted maximal effect.

Sequence of D(1A) dopamine receptor (Homo sapiens) (P21728 whole entry, looked up): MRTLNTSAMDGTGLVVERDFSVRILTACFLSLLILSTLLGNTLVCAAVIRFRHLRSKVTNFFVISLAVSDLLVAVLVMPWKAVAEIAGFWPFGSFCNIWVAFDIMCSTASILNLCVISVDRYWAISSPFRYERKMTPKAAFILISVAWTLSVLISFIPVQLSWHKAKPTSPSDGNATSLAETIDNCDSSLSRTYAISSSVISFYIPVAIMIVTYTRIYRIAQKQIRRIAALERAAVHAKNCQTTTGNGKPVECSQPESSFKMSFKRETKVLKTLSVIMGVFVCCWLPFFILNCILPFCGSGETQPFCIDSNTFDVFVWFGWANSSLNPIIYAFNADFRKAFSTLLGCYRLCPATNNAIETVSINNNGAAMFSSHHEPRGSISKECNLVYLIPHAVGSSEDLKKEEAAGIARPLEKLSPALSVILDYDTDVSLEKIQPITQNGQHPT

This assay has as its target D(1A) dopamine receptor (Homo sapiens) (UniProt P21728). As to the kind of experiment: HTS Assay for Allosteric Agonists of the Human D1 Dopamine Receptor: Primary Screen for Potentiators (AID 488982). On activity, positive = potentiation: 0% is about no effect. The note with it: HEK293 T-REx D1 inducible cells, calcium flux, kinetic fluorescence; series mostly up to 8.37 µM; activity, positive = potentiation: at the top concentration. The source says: Dopamine receptors (DARs) are involved in the etiology and/or therapy of a number of neuropsychiatric and endocrine disorders. For instance, all receptor-based antiparkinsonian drugs work via stimulating the […] DAR subtype whereas all FDA-approved antipsychotic agents are antagonists of this receptor. […] There are three different types of allosteric modulators that we are seeking, two of which will stimulate or augment receptor signaling, allosteric agonists and potentiators, while the third, allosteric antagonists, will attenuate receptor signaling. The present primary screening assay measures compound agonism by tracking calcium flux in a […], inducible Hek293 Trex D1 cell line.
Freshly passaged cells are plated in 1536 well black, clear bottom plates at a density of 4000 cells/well in 3 ul of complete media containing 1x tetracycline inducer. After an overnight incubation at 30 C in 5% CO2, cells are loaded with 2 ul of the no wash Calcium Assay Kit (ABD Bioquest) and incubated at room temperature for 30 to 90 minutes. A 10 cycle (1 second/cycle) baseline measurement is taken and then the FDSS online 1536 pintool delivers 23 nl of compound library (as well as dopamine controls) to the plate. The plate is measured for kinetically at 1 cycle/sec for 180 seconds and is considered to be the agonist portion of the assay (eg, compounds which activate a positive calcium response during this portion are flagged as potential agonists). Following the 180 second read, 1 ul of an EC20 of dopamine is delivered by an onboard pipette head. Measurements are taken kinetically for an additional 180 seconds.
In general terms: A change in cytosolic calcium serves as a functional read-out for many receptors and channels.
`COc1cc2nc(N3CCN(C(=O)C4COc5ccccc5O4)CC3)nc(N)c2cc1OC` (stereo not given): the “activity, positive = potentiation” value was -43% (inactive). Same read-out and setting: then `NCCS(=O)(=O)O`, with 6.95% (inactive). On the same count and under the same terms, then `CC(C)(Oc1ccc(C2CC2(Cl)Cl)cc1)C(=O)O` (stereo not given), with 8.35% (inactive).

On to `CC1COc2c(N3CCN(C)CC3)c(F)cc3c(=O)c(C(=O)O)cn1c23` (stereo not given), for which the “activity, positive = potentiation” value was 12.2% (inactive). For `Cc1cn([C@H]2C=C[C@@H](CO)O2)c(=O)[nH]c1=O`, the “activity, positive = potentiation” value is 18.2% (inactive). Turning to `N[C@@H](Cc1c[nH]c2ccc(O)cc12)C(=O)O`, the “activity, positive = potentiation” value is -1.32% (inactive). Same read-out and setting: then `Cn1ccc2cc3c(cc21)CCN3C(=O)Nc1cccnc1`, with -66.2% (inactive); and `COc1cc2c(c(OC)c1OC)-c1ccc(OC)c(=O)cc1[C@@H](NC(C)=O)CC2`, with 2.87% (inactive). Take `Clc1ccccc1C(c1ccccc1)(c1ccccc1)n1ccnc1`: the “activity, positive = potentiation” value is 17.4% (inactive). The same measure, in the same setting: for `Cc1cc(C(C)(C)C)cc(C)c1CC1=NCCN1` the value was 3.33% (inactive).

On to `Cn1cnc2c1c(=O)[nH]c(=O)n2C`, for which the “activity, positive = potentiation” value was -1.18% (inactive). Same read-out and setting: for `Clc1ccc2c(c1)C(N1CCNCC1)=Nc1ccccc1O2` the value was -81.2% (inactive). In the case of `COc1ccc(CCN(C)CCCC(C#N)(c2ccc(OC)c(OC)c2)C(C)C)cc1OC` (stereo not given), the “activity, positive = potentiation” value was -23.8% (inactive). In the case of `COc1ccc2[nH]cc(CCNC(C)=O)c2c1`, the “activity, positive = potentiation” value was -10.8% (inactive).

On to `CC12CC3CC(C)(C1)CC(N)(C3)C2`, for which the “activity, positive = potentiation” value is 25.1% (inactive). The same measure, in the same setting: for `CC[N+](CC)(CC)CCOc1cccc(OCC[N+](CC)(CC)CC)c1OCC[N+](CC)(CC)CC` the value was 4.6% (inactive). Still for that read-out and setting: then `CN1C(C(=O)Nc2ccccn2)=C(O)c2ccccc2S1(=O)=O`, with 7.36% (inactive). Still for that read-out and setting: for `NS(=O)(=O)c1cc2c(cc1Cl)NCNS2(=O)=O` the value was 16.6% (inactive). Consider `CN(Cc1cnc2nc(N)nc(N)c2n1)c1ccc(C(=O)N[C@@H](CCC(=O)O)C(=O)O)cc1`, for which the “activity, positive = potentiation” value is -6.05% (inactive). As to `O=C1Cc2cc(CCN3CCN(c4nsc5ccccc45)CC3)c(Cl)cc2N1`, the “activity, positive = potentiation” value was -65.3% (inactive).

Turning to `COc1ccccc1OCC(O)CN1CCN(CC(=O)Nc2c(C)cccc2C)CC1` (stereo not given), the “activity, positive = potentiation” value is -32.8% (inactive).

For `O=C1N(c2ccccc2)c2ccccc2C1(Cc1ccncc1)Cc1ccncc1`, the “activity, positive = potentiation” value is -62.5% (inactive). As to `CC(C)NCC(O)COc1ccc(CCOCC2CC2)cc1` (stereo not given), the “activity, positive = potentiation” value is 32.7% (inactive). Regarding `CC#C[C@]1(O)CC[C@H]2[C@@H]3CCC4=CC(=O)CCC4=C3[C@@H](c3ccc(N(C)C)cc3)C[C@@]21C`, the Potency was 2310 nM (active). Take `CN(C)CCOC(c1ccccc1)c1ccccc1`: the “activity, positive = potentiation” value is 11.8% (inactive).

For the compound `O=C(c1ccc(F)cc1)C1CCN(CCn2c(=O)[nH]c3ccccc3c2=O)CC1`, the “activity, positive = potentiation” value is -98.6% (inactive). Consider `CCc1cccc2c3c([nH]c12)C(CC)(CC(=O)O)OCC3` (stereo not given), for which the “activity, positive = potentiation” value is -7.52% (inactive).

For `CCCNCC(O)COc1ccccc1C(=O)CCc1ccccc1` (stereo not given), the “activity, positive = potentiation” value is -85.5% (inactive). Same read-out and setting: for `Nc1nc2c(ncn2COC(CO)CO)c(=O)[nH]1` the value was -0.434% (inactive). Same read-out and setting: then `CCOC(=O)c1ncn2c1CN(C)C(=O)c1cc(F)ccc1-2`, with 4.26% (inactive).

Consider `NC(=O)OCC(COC(N)=O)c1ccccc1`, for which the “activity, positive = potentiation” value was 1.7% (inactive). The same measure, in the same setting: for `COc1ccc(C2CNC(=O)C2)cc1OC1CCCC1` (stereo not given) the value was -1.9% (inactive). Still for that read-out and setting: then `NCCCCCC(=O)O`, with -9.52% (inactive); and `Clc1ccc2nsnc2c1NC1=NCCN1`, with 0.182% (inactive). For `CN1C2CCC1CC(OC(=O)C(CO)c1ccccc1)C2` (stereo not given), the Potency entry was “inactive”. On to `CCC1(c2ccccc2)C(=O)NCNC1=O`, for which the “activity, positive = potentiation” value was 15% (inactive). Same read-out and setting: then `Clc1ccc(C(c2ccccc2Cl)C(Cl)Cl)cc1` (stereo not given), with -12.6% (inactive). Take `CCN1CCCC1CNC(=O)c1cc(S(=O)(=O)CC)c(N)cc1OC` (stereo not given): the “activity, positive = potentiation” value is -25.7% (inactive).

Regarding `CN(C)c1nc(N(C)C)nc(N(C)C)n1`, the “activity, positive = potentiation” value was -5.34% (inactive). Regarding `CC(C(=O)O)c1cccc(C(=O)c2ccccc2)c1` (stereo not given), the “activity, positive = potentiation” value was 27.1% (inactive).
